# Laboratory results published in the supplement of paper PMC6555819.
# Assays:
# Test in all cases: PBM binding z-score (relative to random genomic background probes); higher = stronger binding; sequences stand for … in GC…GCGATTGACAGCGTAGAATGAAGG
# [1] = system: FXR:RXRa (NR concentration 270 nM, RXRa partner concentration 90 nM)
# Summary of the method: (§1)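 Ligand-free nuclear receptor dimers were applied to custom Agilent 4×180K protein-binding microarrays whose double-stranded probes carried direct-repeat seeds, single-nucleotide variants, half-site ablations and random human genomic background sequences in 34-nt variable regions. Incubation lasted 1 h. Binding z-scores were computed against the random background probes from regression-normalized fluorescence.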
# [2] = system: LXRa:RXRa (NR concentration 270 nM, RXRa partner concentration 90 nM)
# Summary of the method: as §1
# [3] = system: LXRa homodimer (NR concentration 270 nM)
# Summary of the method: as §1
# [4] = system: LXRb:RXRa (NR concentration 270 nM, RXRa partner concentration 90 nM)
# Summary of the method: as §1
# [5] = system: LXRb homodimer (NR concentration 270 nM)
# Summary of the method: as §1
# [6] = system: PPARa:RXRa (NR concentration 270 nM, RXRa partner concentration 90 nM)
# Summary of the method: as §1
# [7] = system: PPARg:RXRa (NR concentration 180 nM, RXRa partner concentration 90 nM)
# Summary of the method: as §1
# [8] = system: PPARg:RXRa 270nM:90nM, anti-RXR (NR concentration 270 nM, RXRa partner concentration 90 nM)
# Summary of the method: as §1
# [9] = system: PPARg:RXRa 30nM:10nM, anti-RXR (NR concentration 30 nM, RXRa partner concentration 10 nM)
# Summary of the method: as §1
# [10] = system: PPARg:RXRa 90nM:30nM, anti-RXR (NR concentration 90 nM, RXRa partner concentration 30 nM)
# Summary of the method: as §1
# [11] = system: PPARg:RXRa DBDmut IVT, anti-RXR (DBD mutation: RXRa K156A/R161A, NR concentration 270 nM, RXRa partner concentration 90 nM)
# Summary of the method: as §1
# [12] = system: PPARg:RXRa IVT, anti-PPARg (NR concentration 270 nM, RXRa partner concentration 90 nM)
# Summary of the method: as §1
# [13] = system: PPARg DBDmut:RXRa IVT, anti-PPARg (DBD mutation: PPARg1 K132A/R137A, NR concentration 270 nM, RXRa partner concentration 90 nM)
# Summary of the method: as §1
# [14] = system: PPARg DBDmut IVT, anti-PPARg (DBD mutation: PPARg1 K132A/R137A, NR concentration 270 nM)
# Summary of the method: as §1
# [15] = system: PPARg homodimer (NR concentration 180 nM)
# Summary of the method: as §1
# [16] = system: PXR:RXRa (NR concentration 270 nM, RXRa partner concentration 90 nM)
# Summary of the method: as §1
# [17] = system: PXR homodimer (NR concentration 270 nM)
# Summary of the method: as §1
# [18] = system: RARa:RXR (NR concentration 270 nM, RXRa partner concentration 90 nM)
# Summary of the method: as §1
# [19] = system: RARa homodimer (NR concentration 270 nM)
# Summary of the method: as §1
# [20] = system: RARb:RXRa (NR concentration 270 nM, RXRa partner concentration 90 nM)
# Summary of the method: as §1
Sequence,PBM binding z-score [1],PBM binding z-score [2],PBM binding z-score [3],PBM binding z-score [4],PBM binding z-score [5],PBM binding z-score [6],PBM binding z-score [7],PBM binding z-score [8],PBM binding z-score [9],PBM binding z-score [10],PBM binding z-score [11],PBM binding z-score [12],PBM binding z-score [13],PBM binding z-score [14],PBM binding z-score [15],PBM binding z-score [16],PBM binding z-score [17],PBM binding z-score [18],PBM binding z-score [19],PBM binding z-score [20]
CAGCCTATGTCAGGGCCAGTATAGGAGGAACGTT,-0.392,-0.569,-0.136,-0.524,-0.259,-0.324,0.129,-0.472,-0.514,-0.506,-0.717,-0.807,-1.25,-0.192,-0.0188,-0.63,-0.46,-0.507,-0.292,0.105
CCTCGGAGGACAACAGGAGGTCTGAGCTGCCAGA,-0.506,-0.574,-0.845,-1.09,-1,-0.764,-0.138,-0.868,-1.36,-1.17,-0.107,-0.71,-1.05,-1.49,-0.258,-0.738,-0.871,-0.635,-0.516,0.983
CCGACTTGGGCATAAGGTTACCATAAGCCAGCCC,0.141,1.54,-0.195,0.516,-1.29,0.631,0.738,0.712,-0.372,0.427,-0.117,-0.425,-0.991,-1.38,0.34,0.211,-0.364,0.822,-0.32,0.922
AGAACGAGGGCAAAGAGTTGATAGCACGGGTGGC,0.422,0.331,-0.368,-0.152,-0.712,1.78,1.8,2.07,0.549,1.55,3.36,2.41,0.499,-0.21,0.413,1.77,4.76,0.09,-0.299,2.11
CAGTCTAGGTCAGGGCCAGTATAGGAGGAACGTT,1.52,1.1,-0.0547,0.856,-0.215,2.68,2.64,2.85,1,1.96,5.44,4.91,0.454,-0.134,1.53,0.376,0.305,1.2,0.439,3.48
GCTCGGAGGACAAGGTCAGAGGTTTGTCCGTAGA,1.77,1.52,-0.501,1.28,-0.78,2.39,1.75,2.59,0.214,2.08,-0.0469,1.09,-1.25,-0.886,0.801,1.78,-0.0547,2.19,-0.638,3.47
TAGTCTAGGTCATGCGGGCCAGTATAGTGTCGGC,4.02,3.48,1.36,1.76,1.87,3.92,4.97,4.56,1.78,3.81,5.79,6.05,2.08,2.16,1.27,1.58,0.355,2.07,0.351,3.85
